Reference: PubChem BioAssay AID488890 (Southern Research Specialized Biocontainment Screening …, 2010)
Among all 320,000 compounds or so, about 1,300 (0.41%) were called active. Roughly 3% stayed inconclusive and do not appear here. How the calls were made is not given here. A selection follows. Potency and affinity values are given separately.

assay: growth inhibition of non-replicating M. tuberculosis (AID 488890); settings: Mycobacterium tuberculosis non-replicating, at 25 µM, stronger effect = higher value;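 further: plate controls were DMSO cells for no effect and high antibiotic wells for full effect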

Structure (SMILES)	inhibition
Cc1ccc(/C=C2\SC(=S)N(CCC(=O)Nc3cccnc3)C2=O)cc1	2.99%
Cc1ccc(CN2CC(C(=O)N3CCN(c4ccccc4O)CC3)CC2=O)cc1 (stereo not drawn)	5.09%
COc1ccc2cc3cc(C(=O)N4CCN(c5ccccn5)CC4)oc3nc2c1	15.3%
CCOc1cc(/C=C/C(=O)N(CC)CC(=O)NCc2cccs2)cc(Cl)c1OC	11.9%
COc1ccccc1Cn1nnc2c(=O)[nH]c(C3CCN(C(=O)c4ccccc4Cl)CC3)nc21	33.2%
CC(=O)Nc1ccc(-c2csc(NC(=O)CCNC(=O)c3ccco3)n2)cc1	1.09%
O=C(COC(=O)CCS(=O)(=O)c1ccc(Cl)cc1)NCCc1ccc(Cl)cc1Cl	21.4%
COC(=O)c1cc(Br)c(=O)n(Cc2ccc(C(=O)O)cc2)c1	-0.84%
COC(=O)c1ccc(Cn2cc(C(F)(F)F)ccc2=O)cc1	69.9%
C[C@H](CO)N1C[C@H](C)[C@@H](CN(C)C(=O)NC2CCCCC2)Oc2c(NC(=O)Cc3ccccc3)cccc2C1=O	17.9%
CN(CC(=O)Nc1ccc(F)c(F)c1)S(=O)(=O)c1cccs1	2.99%
CCN(C[C@H]1N[C@@](C)(C(=O)OC)[C@H]2C(=O)N(C)C(=O)[C@@H]12)S(=O)(=O)c1ccc(OC)cc1	9.25%
COC(=O)COc1ccccc1C(N)=O	2.19%
CCC(CC)NC(=O)COc1ccc(OC)cc1C=O	-3.52%
COC(=O)COc1cc(Cl)c(C=O)cc1OC	65.7%
COC(=O)COc1ccccc1/C=C1/NC(=O)NC1=O	5%
COc1cccc(OC)c1C(=O)Nc1ccccc1C(=O)N1CCCCCC1	1.4%
NC(=O)CCN(C(=O)c1cccc(S(=O)(=O)N2CCc3ccccc32)c1)c1ccccc1	24.7%
CCOc1ccc(S(=O)(=O)N(C)c2ccc(OCC(=O)Nc3nccs3)cc2)cc1	20.7%
O=C(COc1ccccc1)Nc1nccs1	50.5%
CCOc1ccc(CC(=O)Nc2nccs2)cc1	3.37%
COc1cccc(OCC(=O)NNC(=O)c2cccs2)c1	88.2%
O=C(COc1ccccc1)Nc1ccncc1	49.4%

Structure (SMILES)	inhibition
O=C(COc1ccc2ccc(=O)oc2c1)Nc1nccs1	9.82%
COc1ccc(OCC(=O)Nc2ccncc2)cc1	67%
C/C(=N\NC(=O)COc1ccc2ccccc2c1)c1cccs1	1.6%
CCc1cccc(OCC(=O)Nc2c[nH]c(=O)[nH]c2=O)c1	-17.2%
COc1ccc(N2CC(NS(=O)(=O)c3cccs3)CC2=O)cc1 (stereo not drawn)	-13.6%
CCOc1ccc(NC(=O)CSc2nnc(C(C)C)n2CC)cc1	11.7%
CCn1cc(/C=C(\NC(=O)c2ccccc2F)C(=O)NCCCn2ccnc2)c2ccccc21	14.8%
COc1ccc(NC(=O)CSc2nc(-c3ccco3)nc3cc(=O)[nH]n23)cc1Cl	14.5%
CCCN(Cc1nnc(-c2ccccc2Cl)o1)C(=O)c1ccc(C)c(S(=O)(=O)N2CCOCC2)c1	-1.62%
CC(=O)C[C@@H](O)CC(=O)[C@@H]1OC(=O)CCCCCCCc2ccccc21	4.28%
Cc1ccc(C(=O)Nc2scc(-c3ccccc3)c2C(=O)O)cc1	67.7%
CCOC(=O)c1c(C)[nH]c(C=O)c1Cc1cccc(Cl)c1	22.5%
NC(=O)c1ccccc1NC(=S)NC(=O)c1ccc(Br)o1	13.4%
O=C(COc1ccc([N+](=O)[O-])cc1)N/N=C/c1ccccn1	64.7%
Cc1cc(OCC(=O)Nc2ccncc2)cc(C)c1Br	62.5%
Cc1cc(OCC(=O)Nc2ccncc2)c(C)cc1Br	68%
Cc1cc(C)cc(OCC(=O)Nc2ccncc2)c1	2.54%
O=C(CNc1ccc2ccccc2c1)N/N=C/c1ccccn1	56.7%
Cc1ccc(OCC(=O)Nc2ccncc2)cc1	76.7%
COC(=O)COc1ccc(/C=N/NC(=O)c2ccc(N(Cc3ccccc3)S(C)(=O)=O)cc2)cc1	64.2%
CCn1c(SCc2cccnc2)nnc1-c1c[nH]c2ccccc12	-5.65%
CC(=O)N1CCCc2cc(S(=O)(=O)NCCC3=CCCCC3)ccc21	17.1%
CCOC(=O)c1ccc(CNCc2ccc(Br)cc2)cc1	43.5%

Structure (SMILES)	inhibition
CC(=O)NCC(=O)OCC(=O)c1ccc(Br)cc1	27.9%
COc1ccc(C(=O)OCCN2CCCCC2)cc1	4.85%
CC(C)COc1ccc(C(=O)OCCN2CCCCC2)cc1	13.8%
O=C(CCCCN1CCCCC1)c1ccccc1	-7.7%
O=C(CN1CCCCC1)c1ccc(OC(F)F)cc1	-4.47%
O=C(CCN1CCCCC1)Nc1ccccc1	-3.98%
COc1ccc(C(=O)CN2CCCCC2)cc1	-2.71%
CCC(=O)c1ccc(OCC(O)CN2CCCCC2)cc1 (stereo not drawn)	9.06%
CC(C)Oc1ccc(OCCCN2CCCCCC2)cc1	35.7%
COCCC1CCCCN1C(=O)c1cc(COc2ccc(C)nc2)on1 (stereo not drawn)	-7.63%
Cc1csc(=Nc2c(C)n(C)n(-c3ccccc3)c2=O)n1Cc1ccccc1	-1.63%
NC(=O)c1ccsc1NC(=O)COC(=O)c1ccc(Cl)c(N)c1	-0.17%
COc1ccc(C)cc1NC(=O)CCC(=O)Nc1nnc(C2CCCCC2)s1	0.87%
CCN(CC1CCCN(CCc2cccc(OC)c2)C1)C(=O)c1ccoc1C (stereo not drawn)	-3.45%
Cc1cc(NC(=O)CSc2nnc(-c3ccc(S(=O)(=O)N4CCCC4)cc3)n2C)no1	-6.04%
O=C(Nc1cc(S(=O)(=O)N2CCCCCC2)ccc1OCC(F)(F)F)c1cnccn1	9.9%
Cn1c(=O)[nH]c2nncnc2c1=O	12.4%
CCCCn1c(N)c(N(CCC(C)C)C(=O)COC(=O)c2cccnc2Cl)c(=O)[nH]c1=O	17.4%
CC(=O)Nc1ccc(S(=O)(=O)NCC(=O)NCCc2ccc(S(N)(=O)=O)cc2)cc1	-0.25%
O=C(N=C1N=C2C=CC(Br)=CN2Cc2ccccc21)c1ccc([N+](=O)[O-])cc1[N+](=O)[O-]	61.8%
CCOc1ccc(NC(=O)CCN2CCCCC2)cc1	-37.2%
CCOc1ccc(OCCN2CCCCC2)cc1	8.17%
O=C(CSc1nnc(Cn2nnc3ccccc32)o1)Nc1cccc(Cl)c1	3.51%

Structure (SMILES)	inhibition
N#CCO/N=C(\c1ccccc1)c1ccncc1	0.55%
O=c1oc2ccccc2c(Nc2ccc(O)cc2)c1[N+](=O)[O-]	35.3%
O=c1oc2ccccc2c(Nc2cccc3ccccc23)c1[N+](=O)[O-]	21.2%
COc1ccc(S(=O)(=O)N2CCN(C)CC2)cc1C	0.44%
N#Cc1ccsc1NC(=O)C1CC(=O)N(Cc2ccccc2)C1 (stereo not drawn)	50.7%
Cc1nn(CC(=O)N2CCc3ccccc3C2)c(C)c1Cl	10.6%
CCOC(=O)c1c(NC(=O)CN2CCOCC2)sc(C(=O)NC)c1C	-15.7%
CCOC(=O)c1c(NC(=O)CCN2CCOCC2)sc(C)c1-c1ccccc1	55.4%
O=C(Nc1ncc2c(n1)-c1ccccc1OC2)c1ccccc1Cl	13.6%
O=C(Nc1ncc2c(n1)-c1ccccc1OC2)c1ccc(Cl)cc1	75.5%
COc1ccc(C(CNC(=O)c2cccc(S(=O)(=O)NCc3ccccc3)c2)N(C)C)cc1 (stereo not drawn)	-0.497%
O=C(NCc1ccc2c(c1)OCO2)c1ccc(Br)s1	70.4%
O=C(NCc1ccc2c(c1)OCO2)c1c(Cl)cccc1Cl	3.82%
CC(C)(C)OC(=O)[C@H](Cc1ccccc1)NC(=O)c1nc[nH]c1C(=O)N1CCNCC1	9.16%
Cc1ccc(NC(=O)C2(c3ccc([N+](=O)[O-])cc3)CCCC2)cc1	56.9%
CCOC(=O)C1CCN(c2c(-c3ccccc3)c3cc(Cl)ccc3[nH]c2=O)CC1	-6.2%
CN(Cc1ccccc1)C(=O)c1[nH]cnc1C(=O)N[C@@H](Cc1ccccc1)C(=O)OC(C)(C)C	57.5%
CC(C)Cc1cc(C(=O)Nc2ccc3c(c2)OCO3)no1	79%
CC(C)Cc1cc(C(=O)Nc2cc(Cl)ccc2Cl)no1	75.3%
CSc1ccccc1NC(=O)c1cc(CC(C)C)on1	77.5%
COc1ccc(NC(=O)c2cc(CC(C)C)on2)cc1OC	27.3%
COc1ccc(NC(=O)c2ccc(NC(=O)c3cccs3)cc2)cc1	17.2%
Cc1ccc(S(=O)(=O)N(C)/N=C2/C(=O)N(CC(=O)O)c3ccccc32)cc1	-9.17%

Structure (SMILES)	inhibition
CC/C(=N\NC(=O)Nc1ccccc1)c1c(O)n(Cc2ccccc2)c(=O)[nH]c1=O	0.07%
O=C(/C=C/c1ccc(Br)cc1)Nc1ccc(S(=O)(=O)Nc2ncccn2)cc1	21.5%
CCOc1ccccc1NC(=O)CCS(=O)(=O)c1cccs1	1.98%
C/C(=N\NC(=O)c1cccc(Br)c1)c1ccc(Br)cc1	5.12%
C/C(=N\NC(=O)c1cccc(Br)c1)c1cccnc1	-8.7%
C/C(=N/NC(=O)c1ccncc1)c1c[nH]c2ccccc12	52.8%
O=C(NCc1ccccn1)c1ccccc1OCc1ccc(F)cc1	-9.24%
C/C(=N/NC(=O)c1ccccn1)c1c[nH]c2ccccc12	53%
C/C(=N\NC(=O)c1ccccn1)c1ccc(Cl)cc1	65.9%
CCC(CC)=NNC(=O)c1ccccc1OCc1ccc(F)cc1	1.96%
C/C(=N/NC(=O)c1ccccn1)c1ccc(O)cc1	65.9%
CC(=O)NC(c1ccc(C(C)C)cc1)c1c(O)ccc2ccccc12 (stereo not drawn)	-3.1%
Cc1cc(C)c(S(=O)(=O)N2CCCC(C(=O)N3CCCC3)C2)c(C)c1 (stereo not drawn)	-5.37%
CCn1c(=O)n(CC)c2cc(NS(=O)(=O)c3ccccc3)ccc21	5.29%
COC(=O)c1c(-c2cccnc2)csc1NC(=O)c1cc(C)on1	39.4%
CC(C)c1ccc(NC2CCCN(C(=O)CCc3cnn(C)c3)C2)cc1 (stereo not drawn)	-5.85%
CC(=O)c1sc(NC(=O)CN2C(=O)CCC2=O)nc1C	-3.51%
O=c1cc([O-])[n+]2c3n1CCCN3CCC2	-14.7%
COc1ccc(C(=O)N/N=C(\C)CC(=O)Nc2ccccn2)cc1OC	-1.08%
COc1cc(C(=O)N/N=C(\C)c2ccccn2)cc(OC)c1OC	36.9%
CCn1c(SCC(=O)Nc2cc(Cl)ccc2OC)nnc1C1CC1	1.4%
